# Test results taken from PubChem BioAssay AID463173 (ICCB-Longwood Screening Facility, Harvard Medical School, 2010).
# Screen size: about 52,000 compounds; about 1,700 (3.3%) were called active. Cut-off read from the data, not from the text of the source: active = survival mostly below about 52% (no sharp cut-off); inactive = mostly above about 56%. The sample as a whole holds a higher share of actives than the screen did.
# System: Wild type
# Assay: S. aureus survival, RN4220 and DeltatarO strains – OD600, teichoic acid synthesis inhibitors, primary screen (AID 463173)
# Conditions: S. aureus RN4220 wild type/DeltatarO growth, OD600, 18 h, stronger effect = lower value, screened at 18.75 µg/mL (by protocol)
row,Compound,survival
1,CCC(=O)C1=C(c2cccc([N+](=O)[O-])c2)N(C(=O)CC)n2c(nnc2-c2ccccc2)S1,0% (active)
2,O=C(CCCCCn1c(=O)[nH]c2ccccc2c1=O)NCCc1ccccc1,92% (inactive)
3,Cc1ccc(C)c(Nc2nc(-c3ccccc3)c3cc(Br)ccc3n2)c1,42% (inactive)
4,CCCn1c(SCC(=O)c2ccc3c(c2)OCCO3)nnc1-c1ccco1,100% (inactive)
5,CCOC(=O)c1cccc(NC(=O)CCc2c(C)nn(-c3ccc(N4CCCCC4)nn3)c2C)c1,95% (inactive)
6,COc1ccc(C(=O)/C=C/c2cn(CC(O)CN(CC(C)C)CC(C)C)c3ccccc23)cc1OC (stereo not given),60% (inactive)
7,CCCOc1ccc(C2C(=O)N(C3CCCCCC3)CC(=O)N2CCC)cc1OC (stereo not given),-6% (active)
8,CN(Cc1ccco1)C(=O)c1ccc2c(c1)N(Cc1ccccc1F)C(=O)c1ccccc1S2,115% (inactive)
9,COc1cccc(CNC(=O)CCn2c(=O)c3cccn3c3cccnc32)c1,87% (inactive)
10,Cc1ccc(N2CC(NC(=O)C3CCCC3)CC2=O)cc1 (stereo not given),55% (inactive)
11,CC(=O)N1CCC(N(Cc2ccc(C)o2)C(=O)Nc2ccccc2F)CC1,85% (inactive)
12,O=C(Nc1ccc(F)cc1)c1oc2ccccc2c1NC(=O)C1CCCCC1,14% (inactive)
13,COc1ccc(NC(=O)Nc2nnc(N(CC(C)C)CC(C)C)s2)c(OC)c1,96% (inactive)
14,CCOc1ccc(C(=O)NCC(c2ccco2)S(=O)(=O)c2ccc(C)cc2)cc1 (stereo not given),85% (inactive)
15,CC(C)c1ccc2oc(-c3cc(NC(=O)c4cccs4)ccc3Cl)nc2c1,7% (active)
16,COc1cc(OC)c(NC(=O)c2cc3c(s2)-c2ccc(Cl)cc2SC3)cc1Cl,96% (inactive)
17,CC1CCCCN1CC(=O)N1CCCc2c1c(=O)oc1ccc(OCc3ccccc3)cc21 (stereo not given),43% (inactive)
18,CC(C)(C)C(=O)NC1CCN(S(=O)(=O)c2ccccc2C(=O)O)CC1,105% (inactive)
19,CC(C)(C)NC(=O)CCSc1nc(-c2ccc3c(c2)OCO3)cc(C(F)(F)F)n1,4% (active)
20,COc1ccc(-c2n[nH]c3c2C(c2ccc(O)cc2)N(c2ccc(Br)cc2)C3=O)cc1 (stereo not given),11% (active)
21,Cc1ccc2c(c1)sc1nc(-c3cc4ccccc4oc3=O)cn12,76% (inactive)
22,COc1cccc(CNC(=O)CCC(=O)N2CC3CCCN3c3ccccc32)c1 (stereo not given),65% (inactive)
23,CC(=O)NCCNc1nc2c(-c3ccc(C)cc3)nnn2c2ccccc12,82% (inactive)

row,Compound,survival
1,Cc1ccc(CNS(=O)(=O)c2c(C(=O)N3CCC(C)CC3)c(C)n(C)c2C)cc1,76% (inactive)
2,Cc1nn(C(C)(C)C)c(OC(=O)C(C)(C)C)c1Sc1ccccc1,-9% (active)
3,CCc1ccc2oc(-c3cc(NC(=O)c4cccs4)ccc3Cl)nc2c1,12% (inactive)
4,Cc1ccc(C)c(N2CCN(c3nc4ccccc4n4c(C)nnc34)CC2)c1,87% (inactive)
5,CCOC(=O)CSc1nc2ccc(NC(=O)c3ccc(Cl)cc3)cc2s1,90% (inactive)
6,CCCCOc1cccc(C2c3c(oc4ccccc4c3=O)C(=O)N2c2ccccn2)c1 (stereo not given),68% (inactive)
7,CN1c2ccccc2Oc2nnc(N3CCN(Cc4ccccc4)CC3)cc21,110% (inactive)
8,COc1cc(OC)c(NC(=O)c2cnn(-c3ccccc3)c2-n2cccc2)cc1Cl,80% (inactive)
9,COC(=O)c1cc2oc3ccccc3c2n1Cc1ccc(C)cc1,82% (inactive)
10,CC(C)NC(=O)CCC(=O)N1Cc2ccccc2Oc2ncccc21,-2% (active)
11,CCCSc1nc2sc3c(c2c(=O)n1-c1ccc(C)cc1)CCCC3,5% (active)
12,Cc1ccccc1-c1ccnc2c(-c3ccc(F)cc3)c(C)nn12,-13% (active)
13,Cc1cc(C)cc(Nc2nc3ccccc3nc2-n2nc(C)cc2C)c1,8% (active)
14,Cc1ccn2cc(CNC(=O)c3cccc(C(F)(F)F)c3)nc2c1,86% (inactive)
15,Cn1c(=O)sc2cc(NS(=O)(=O)c3ccc(C(C)(C)C)cc3)ccc21,73% (inactive)
16,O=c1c2[nH]c3ccccc3c2nc(SCc2cccc(F)c2)n1-c1ccccc1,53% (inactive)
17,CC1CCc2c(sc(NC(=O)CCCOc3ccccc3)c2C(N)=O)C1 (stereo not given),91% (inactive)
18,Cc1cccc(N(C)S(=O)(=O)c2cc3c(cc2Cl)NC(=O)CO3)c1,75% (inactive)
19,Cc1ccc(NC(=O)CN2C(=O)CSc3ccc(S(=O)(=O)N4CCCC4)cc32)cc1F,99% (inactive)
20,O=C(COc1ccccc1Cl)OCc1cc(=O)n2nc(C3CCCCC3)sc2n1,71% (inactive)
21,Cc1[nH]c2ccccc2c1C1(O)C(=O)N(Cc2ccccc2)c2ccc(Br)cc21 (stereo not given),14% (active)
22,CC(C)CCNC(=O)CCCN1C(=O)c2ccccc2Sc2ncccc21,85% (inactive)
